Calls of active or inactive are those of the source. Unless noted, the rule behind the calls is not given here.
Columns and labels:
[1] = tested on: XIP peptide (Xip251-270) binding; test: small-molecule binders of XIP peptide, primary screen, biochemical, small-molecule microarray, fluorescence 635/667 nm, 0.1 µg/mL protein (AID 1182); conditions: fluorescent protein binding, 635 nm, higher = more signal, called active from +8 up or from −8 down
XIP peptide (Xip251-270) = test: small-molecule binders of XIP peptide, primary screen, biochemical, small-molecule microarray, fluorescence 635/667 nm, 0.5 µg/mL protein (AID 1183); conditions: small-molecule microarray binding, fluorescence 635 nm; higher = more signal
[2] = Plasmodium falciparum growth inhibition, primary screen, strain 3D7, DAPI fluorescence, 100 nL (AID 1184);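 note: parasites grown inside human red blood cells in medium with human serum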; conditions: P. falciparum 3D7 growth, 3 d, higher = more signal
[3] = target: Homeobox protein Hox-A13 (Mus musculus) (UniProt Q62424); test: inhibitors of HoxA13-DNA binding, primary screen, biochemical, fluorescence polarization, labeled oligonucleotide (AID 1185); conditions: 15 min, higher = more signal, called active from +8 up or from −8 down
Homeobox protein Hox-A13 (Mus musculus), sequence (Q62424 whole entry, looked up): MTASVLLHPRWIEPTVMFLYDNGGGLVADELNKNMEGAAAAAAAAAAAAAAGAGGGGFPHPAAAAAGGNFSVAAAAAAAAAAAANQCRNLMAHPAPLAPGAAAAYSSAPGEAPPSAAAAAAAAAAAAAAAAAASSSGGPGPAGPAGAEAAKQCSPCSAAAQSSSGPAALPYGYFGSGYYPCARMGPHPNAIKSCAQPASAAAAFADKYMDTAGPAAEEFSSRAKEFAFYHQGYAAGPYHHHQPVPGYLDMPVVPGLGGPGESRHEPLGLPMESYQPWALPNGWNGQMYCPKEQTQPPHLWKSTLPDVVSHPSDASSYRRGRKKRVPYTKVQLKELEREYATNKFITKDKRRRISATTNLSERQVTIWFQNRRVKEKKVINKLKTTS

[4] = inhibitors of hydroxyurea-induced Chk1 phosphorylation, primary screen, imaging, HeLa, phospho-Chk1 antibody, percent positive cells (AID 1186); conditions: hydroxyurea-induced phospho-Chk1 immunofluorescence imaging, higher = more signal
[5] = inhibitors of hydroxyurea-induced Chk1 phosphorylation, primary screen, imaging, HeLa, phospho-Chk1 nuclear intensity (AID 1187); conditions: hydroxyurea-induced phospho-Chk1 immunofluorescence imaging, higher = more signal

Structure (SMILES) | composite z-score [1] | composite z-score (XIP peptide (Xip251-270)) | z-score [2] | z-score [3] | z-score [4] | z-score [5]
CCN1C(=O)C2CC(=O)C3C(CN(S(=O)(=O)c4ccc(C)cc4)C3c3ccc(C)cc3)C2C1=O (stereo not drawn) | 0.761 (inactive) | -0.248 | 0.38 | -4.69 (inactive) | 0.137 (inactive) | -0.0394 (inactive)
[N-]=[N+]=Nc1ccccc1C[C@]1(C(N)=O)COC(c2ccc(OCCCO)cc2)=N1 | 0.29 (inactive) | 0.546 | -1.88 | -4.74 (inactive) | -0.393 (inactive) | -0.137 (inactive)
COc1ccc([Si](C)(C)[C@H]2[C@H](CC(=O)N(CCO)Cc3ccccc3)O[C@@]3(C(=O)N(c4ccccc4)c4ccccc43)[C@@H]2C)cc1 | -0.372 (inactive) | 0.342 | -2.62 | -5.46 (inactive) | -0.807 (inactive) | -0.763 (inactive)
COc1cc2c(cc1OC)CN(C(=O)[C@@H]1[C@H]3C(=O)O[C@H](c4ccccc4)[C@H](c4ccccc4)N3[C@H](c3ccc(O)cc3)[C@@]13C(=O)Nc1ccc(C#CC4=CCCCC4)cc13)CC2 | 0.715 (inactive) | 0.535 | -0.75 | 2.74 (inactive) | 0.0655 (inactive) | 0.407 (inactive)
COCCOC(=O)N1C(=O)[C@@]2(c3cc(C#CCNC(N)=O)ccc31)[C@H](C(=O)Nc1nc3ccccc3s1)[C@H]1C(=O)O[C@H](c3ccccc3)[C@H](c3ccccc3)N1[C@@H]2c1ccc(O)cc1 | -0.0637 (inactive) | 0.321 | 0.106 | -0.879 (inactive) | -0.0038 (inactive) | -0.0749 (inactive)
C=CCNC(=O)[C@H]1[C@@H]2C(=O)O[C@@H](c3ccccc3)[C@@H](c3ccccc3)N2[C@@H](c2ccc(OCCO)cc2)[C@]12C(=O)N(C(=O)OCCOC)c1ccc(C#CCNC(N)=O)cc12 | 0.797 (inactive) | 0.579 | 0.0978 | -1.67 (inactive) | -0.128 (inactive) | -0.209 (inactive)
CCCCC(=C=CC[C@H](O)c1ccccc1OCCO)CCO | 1.47 (inactive) | -0.0255 | -0.315 | -3.54 (inactive) | 0.324 (inactive) | 0.181 (inactive)
C=CC[C@@]1(C(=O)NCCCOC)N=C(c2ccc(OCCCO)cc2)O[C@@H]1c1ccccc1CN=[N+]=[N-] | 0.204 (inactive) | 0.44 | -2.25 | -5.2 (inactive) | -0.551 (inactive) | -0.721 (inactive)
CCCCCCc1nc(Cc2cc(OC)c(OC)c(OC)c2)c(C)c2c1[Si](C(C)C)(C(C)C)OC2 | -0.814 (inactive) | 0.0092 | -2.76 | -1.45 (inactive) | -0.817 (inactive) | -0.386 (inactive)
O=C1OCCC/C=C\[C@H]2OC34C=CCN(Cc5ccccc5)C(=O)[C@H]3N(CCO)C(=O)[C@@H]4C12 (stereo partly drawn) | 1.68 (inactive) | -0.0058 | 0.499 | -5.69 (inactive) | -0.909 (inactive) | -0.375 (inactive)
C=CC[C@]1(C(N)=O)N=C(c2ccc(OCCCO)cc2)O[C@H]1c1ccccc1N=[N+]=[N-] | 1.26 (inactive) | 0.688 | -1.98 | -5.2 (inactive) | -0.37 (inactive) | -0.532 (inactive)
CCCCN1CC=CC23O[C@@H]4/C=C\CCC(C)OC(=O)C4[C@H]2C(=O)N(CCO)[C@@H]3C1=O (stereo partly drawn) | 0.874 (inactive) | -0.629 | -0.165 | -5.58 (inactive) | -0.967 (inactive) | -0.862 (inactive)
COc1ccc([Si](C)(C)[C@H]2[C@H](CC(=O)N(CCO)Cc3ccccc3)O[C@@]3(C(=O)N(Cc4cccc(N5CCCCC5=O)c4)c4ccccc43)[C@@H]2C)cc1 | 2.13 (inactive) | 0.587 | -2.59 | -0.38 (inactive) | -0.929 (inactive) | -0.607 (inactive)

Reference: PubChem BioAssay
